Measurements taken from PubChem BioAssay AID1508600 (Functional Genomics Laboratory (NCATS/FGL), 2020).
Screen size: about 53,000 sequences; about 3,700 (7%) were called active. The entries come from a sample that favours actives as a whole. Unmarked numbers belong to inactive results.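 Rule for the calls: active = gene knockdowns whose robust z-score for IL-1 alpha signal is at least 2 or at most -2, so actives lie on both sides; inactive = the rest.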

Assay: Components of the Cytosolic LPS Sensing Pathway: Gene Identification via Genome-wide siRNA Screen;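 note: robust z of the log signal after scaling to non-targeting control siRNA wells of the plate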
Conditions: RAW264.7 macrophages, IL-1a HTRF, actives lie on both sides, screened at 100 nM (by protocol), cells primed 5 h with Pam3CSK4 first
Summary of the method: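 Using IL-1a HTRF as read-out, the screen measured release from RAW264.7 cells after 48h siRNA knockdown (100 nM), 5 h Pam3CSK4 priming and 24 h cytosolic LipidA. Values were expressed relative to negative-control wells as robust z-scores.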
In the case of GGGUGACCUAAUCCAGUGUTT against Neurog3, the z-score is reported as 2.5 (active). In the case of GGGAGAUGCAACAACAAGATT against Epx, the z-score is reported as -0.847. For GGCAAGGAUAUAAAUUCACTT against Mak, the z-score was 2.47 (active). Sequence GGCAAAUAGUUUCUUCAAUTT against Npnt has a z-score of -0.485. With CCAUUGGAGGAUAAGUUUUTT against Mtm1 the z-score was -0.0988. Work on GGCUACAGCCGUCAAAGAUTT against R74862 yielded a z-score of -0.091. With GGGAAGCAUGCAGAACAGCTT against Parg the z-score was -1.42. Work on GGGACUUAAGUGAAGUUCATT against Ogfod2 yielded a z-score of 0.232. CCCUUGCUUGCUAAGAUUUTT against Scyl3 showed a z-score of -0.684. For GCCACAACAACUUGAGCAGTT against Amigo1, the z-score was 2.36 (active). Sequence GCCUUAACUAUAGUCCAGATT against Scn7a has a z-score of -0.928. Sequence GGACAUUGACACUACUCCATT against Cyp2c55 has a z-score of -0.519. In the case of GGUGCUGAGGCUGAUUCUCTT against Capn15, the z-score is reported as 3.35 (active). With GGUCUAGCUCUGAAACAUCTT against Pms2 the z-score was 2.27 (active). GGUUCUGACAGACAAAAUUTT against Luc7l3 showed a z-score of -0.379. With GCAUCGCUAAGUCCGUCUUTT against Aqp4 the z-score was -0.1. Work on GGACUUUGCCCUGGAUUCUTT against Cnot1 yielded a z-score of -0.216. Sequence GGAACAAGGAAGUUAAGGATT against Olfr1044 has a z-score of 0.251. Work on GGAGAGAGGACAACUUCUCTT against Mrm1 yielded a z-score of 1.3. With GGGUUUGCACUAGUUUAUUTT against Rap1a the z-score was 0.632. With GGGAAGAAAUCAACGAUAATT against Gpa33 the z-score was -0.0673. GGUGUUCUUUGACAGUGCCTT against Atp5d gave a z-score of 0.107. For GGAGCAAGUGAUGAUGACCTT against Pkp1, the z-score was -0.263. In the case of CCGGUUCACUGCUUGACCUTT against Wbp1, the z-score is reported as 0.87. With GGAGCUAGCUGAGUUCAUGTT against Arhgap4 the z-score was 1.22. With GGAAGUAUGUGUUUCUCAGTT against Prr9 the z-score was -2.41 (active). For GGAUAACAGUAAAUGGCUUTT against Zkscan8, the z-score was 0.152. Work on GCAGAUCCGAGACAAGUAUTT against Cplx2 yielded a z-score of -1.91. GGAUGAAGGAAUCCAUGCATT against Pcdhga6 showed a z-score of -0.133. With GGUCCGAUAUCUGAGUCUCTT against Hic1 the z-score was 0.471. With GGCCAUUUCUUUCAUAGAUTT against Dusp6 the z-score was 0.509. GGAAGAAUUCUCAAAGAAUTT against Scyl3 gave a z-score of -0.343. With GGAAAGAUUCAAAGAACCUTT against Rpia the z-score was 1.45. CCAAUAAAAUUGGUGUUCCTT against H13 showed a z-score of 0.18. GCCUGUACAUGACGGAAAGTT against Bag4 showed a z-score of 0.155. Work on GGUGUCUGGUUCAUAAAGGTT against Lcn4 yielded a z-score of -0.344. In the case of CCGACAUCCUUGAUACGUUTT against Vps35l, the z-score is reported as -2.12 (active). Sequence GCAGUUCAUGUCCUGAAUATT against Olfr308 has a z-score of -1.49. GCCUUGACAGAGGUAUUGATT against Ovgp1 gave a z-score of -1.46. With “CGCGACAGAAUCAGUACAATT against Hnf4g” the z-score was 2.17 (active). With GCCAUGUGCACUGAAUAUATT against Gfral the z-score was -1.87. In the case of CCAGACAUCGUGCUUUACATT against Chrna3, the z-score is reported as 1.42. GGAGACUUUCCAUUUGAAGTT against Fnbp1l showed a z-score of -0.188. GGAGACAGCAUUCAUUUAUTT against Wnt16 gave a z-score of 0.94. Work on GGACUUGAAAGACGAGAUATT against Cyp19a1 yielded a z-score of 0.31. In the case of GGAAAAGUACACAAAGACCTT against Nkx2-1, the z-score is reported as 2.16 (active). GGAAACAGGAAACAAUCUATT against Ccdc69 gave a z-score of 0.609. Sequence GCUAUCUCCACUCUGAGUCTT against Spryd4 has a z-score of -0.342. For GGGACCAGAACAAAUACAATT against Klc3, the z-score was 4.06 (active). For GGUACCAUCACGUUGUGUATT against M6pr, the z-score was -0.76. With GCACCAAGUCGUAUAAACATT against Sh3glb1 the z-score was -0.391. For GGAAUACGGAUUGAUGGAGTT against Fli1, the z-score was 2.19 (active). Work on CGGUCAACAUCAAUGGUAATT against Gkn1 yielded a z-score of -1.28. With CCAAGUGACUUUAAGGAUGTT against Pcolce the z-score was 0.759. Work on GCGAGUGACACAUCUUCUCTT against Klhl7 yielded a z-score of 0.467. In the case of GGACCUGAGAGACUCUUUGTT against Ip6k2, the z-score is reported as -3 (active). For GGUAUCACUACUUUUUAGUTT against Eri3, the z-score was -0.742. With CCCUGCUAUCAGCAUCACATT against Hacd3 the z-score was -3.09 (active). In the case of GGCAGUACAACUGGUCUACTT against 0610040J01Rik, the z-score is reported as 2.21 (active). Work on GGAAGAGGGCAAAAAUGGCTT against Sgms2 yielded a z-score of -0.441. GGUGUGUAAUGUGCGUGAGTT against Ephb3 showed a z-score of 1.11. Sequence GGCCAACCUGUUCAUCAGCTT against Bdkrb1 has a z-score of -0.0817. GUCCUCUUCUGGUUCUCAGTT against Vmn1r52 gave a z-score of 0.246. GGUGAUGCUGGAAUCUUCCTT against Svop gave a z-score of 0.216. In the case of CUUUUGUAAAGCCUUCCACTT against Zfp708, the z-score is reported as -0.259. Work on GCGCAUUGUGUUCUGGUCUTT against Zswim4 yielded a z-score of -1.55. For GGAGUGGGAGAAGAUGGAATT against Mbd4, the z-score was 2.17 (active). Sequence GGGCUUUCACACAAUCCCUTT against Kcns1 has a z-score of -0.362. Work on GGACAAUACGGAGAAAGAUTT against Mdfic yielded a z-score of -0.522. In the case of GGACCUAGUGCGUUCCAAATT against H1f7, the z-score is reported as 2.92 (active). In the case of GGCAAAAUAGAGAAAUACATT against Lima1, the z-score is reported as 2.37 (active). GCAGGCAUCAUCACGACAUTT against Gprc5c gave a z-score of 0.402. Work on GGACCAAGUAUCAUGAUGUTT against Zfp369 yielded a z-score of 0.222. In the case of CCUUAGCAAUGGGAUUGAUTT against Rasl12, the z-score is reported as 0.448. Work on GGAUCAACCUAGAAGCUUGTT against Strada yielded a z-score of -0.192. CGAAGAUUAAUUUUGCUCATT against Lrrtm2 gave a z-score of 0.316. GGCAAAUAAAUUCAGCAAGTT against Pum3 gave a z-score of -0.0642. Sequence UUCAUUCAUAUGGACAGUUTT against Psg19 has a z-score of 1.73. With GGAGUAACUAUUCCCAAUUTT against Herc1 the z-score was 1.41. For GGAGAAAGUCUUUGUGAACTT against Lipc, the z-score was -1.1. For GGUCGUAAAAAUUGAAAUCTT against Lhcgr, the z-score was 0.169. GGUUGUUUCACCAAUAGUUTT against Idi1 showed a z-score of -0.454. In the case of GGCAGAAACUAAGAAUGAATT against Mx1, the z-score is reported as -0.292. GGUUGGACAAAAAGAAUCUTT against Ifngr1 showed a z-score of 0.507. GGACAUCCAACCGUACAUGTT against Ccnd2 showed a z-score of 0.247. With GGGACUUGAUCUCCUGAGUTT against Krtap4-2 the z-score was -0.223. For GGUCAUUUGUUUUCAGGGATT against Tfdp2, the z-score was 3.07 (active). With GGGUACAAAACUUGAACUUTT against Gins3 the z-score was 2.84 (active). In the case of GGUGUUGAACAAGUGCGACTT against Tescl, the z-score is reported as -0.987. In the case of GCACAAAAAAGUGAUAUUGTT against Hdlbp, the z-score is reported as 0.41. GAUGAAGAAGAGCAGGCUCTT against Gm5168 gave a z-score of 1.18. With CGGAGCCAAAUACGAAGGGTT against Jph3 the z-score was -0.548. For GCGCAAUGACGAUAAACUCTT against Sema3f, the z-score was 0.534. With GGUGUACAGAUCUGUCUGGTT against Dkk1 the z-score was 2.33 (active). For GCUCAACCCAUUCUUUGAUTT against Cep295nl, the z-score was 0.407. For GGUUUGCUGAGAAAUUAACTT against Btg3, the z-score was 0.958. For GCAAUAAUCGUUCUCAAAATT against Prkab1, the z-score was 1.5. GCCUGAGGAAUCGUGACAUTT against Olfr51 showed a z-score of -1.58. For GGAGACAACAACAAGACAUTT against Tbk1, the z-score was 3.12 (active). In the case of GGACUAUGCAGUUUUAUUGTT against Chrac1, the z-score is reported as -0.201. With GCAGUGUAUAGGUGUACAATT against Krt2 the z-score was 3 (active). Sequence GGAGUGUGUAAAGACAUAATT against Rnase2a has a z-score of -0.685. In the case of GCCGGAAGAAACUCAUGCUTT against Mad2l1bp, the z-score is reported as -0.152. In the case of GCUGCCUCUUUCUUUGCUUTT against Pllp, the z-score is reported as -0.769. GGGUUACCAGACUAACAAATT against Stfa3 gave a z-score of 0.763. For GGAACUCUGGAAUAAUCUGTT against St6galnac2, the z-score was 1.58. GCUGUGGAACUUAUGUUUUTT against Faxc showed a z-score of -0.518. In the case of GGAAGGCAUUGAAGCUGAATT against Armt1, the z-score is reported as 0.447.
